Source: PubChem BioAssay
SARS PLpro yeast: SARS-CoV PLP inhibition in yeast; S. cerevisiae expressing SARS-CoV PLpro, growth rescue; Potency, µM (titrated, usually from 32.9 µM), for the others: top-dose activity, positive = growth rescue, hits mostly activators; 0.19% of 330,000 active; AID 485353; calls by dose curve; also: potency is read from the fitted curve at half-maximal effect; 0% is about no effect; nearly all actives have a fitted effect of over 55% in size
HCMV antiviral: human cytomegalovirus inhibition; 4.5% of 410,000 active; AID 1259415; activity change, negative = inhibition, % at 57.5 µM; HFF cells, HCMV-luciferase reporter, 72 h; hits give low values; in the data active = activity change below about -60%; inconclusive = no clear call, values can overlap the other calls; inactive = above about -39%; also: % is scaled to controls: 0 for no effect and ±100 for the full control effect
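Screen run at 2 compound doses on HFFs infected with reporter HCMV, MOI 1 PFU/cell. Luciferase activity from cell lysates at 72 h post infection gave inhibition relative to buffer-only and Salinomycin wells.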
FMDV inh: foot and mouth disease virus antiviral activity | FMDV antiviral cell-based qHTS | Potency, µM (series often up to 57.9 µM), for inactives: at the highest dose activity change, negative = inhibition, hits mostly inhibitors | 1.2% of 410,000 active; calls by dose curve; tested in HEK293T cells; also: read-out not given here; potency is read from the fitted curve at half-maximal effect; % is scaled to controls: 0 for no effect and ±100 for the full control effect; nearly all actives have a fitted effect of over 45% in size
HCV inh: HCV inhibition. Potency, µM (titrated, usually from 41.8 µM), inactives show top-dose activity change, negative = inhibition, usual class: inhibitors. AID 651820. Huh7.5.1 HCVcc-Cre infection, luciferase reporter, 44 h. 3.4% of 340,000 active; active = well fitted inhibition curve with a large enough effect; inconclusive = small, poorly fitted or top-dose-only effect, or another doubt; inactive = no such curve, though single readings can be large or run the other way; also: potency is read from the fitted curve at half-maximal effect; % is scaled to controls: 0 for no effect and ±100 for the full control effect
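A cell-based infection assay in which seeded cells (1,000 per well) receive test compound after 4 h, are inoculated with HCVcc-Cre at approximately 0.5 moi, and are incubated 44 h before luminescence detection.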
LASV entry inh: Lassa virus entry inhibition; Lassa virus pseudotype entry inhibition, cell reporter; Potency, µM (titrated, usually from 37.9 µM), without a hit: at the highest dose activity change, negative = inhibition, actives largely listed as inhibitors; 1.2% of 300,000 active; AID 540256; calls by dose curve; tested in HEK293 cells; also: potency is read from the fitted curve at half-maximal effect; % is scaled to controls: 0 for no effect and ±100 for the full control effect; nearly all actives have a fitted effect of over 50% in size
Marburg entry inh: Marburg virus entry inhibition | Marburg virus pseudotyped entry inhibition, cell reporter | Potency, µM (highest dose often 37.8 µM), inactives show at the top dose activity change, negative = inhibition, most hits filed as inhibitors | 1.8% of 300,000 active; calls by dose curve; tested in HEK293 cells; also: potency is read from the fitted curve at half-maximal effect; % is scaled to controls: 0 for no effect and ±100 for the full control effect
Numbers without * were called inactive; ? = inconclusive; · = not tested or not shown; ! = not confirmed by another sample; [ ] = remark or other dose. Sampled rows, rich in hits. Any-hit rate of the full collection: about 8%.

SMILES	SARS PLpro yeast	HCMV antiviral	FMDV inh	HCV inh	LASV entry inh	Marburg entry inh
O=C(CSc1nc(C2CC2)nc2ccccc12)N1CCCCC1	-2%	-11	-15%	-21%	-30%[46.1 µM]	?
Cc1nnc(SCC(=O)Nc2ccc(S(=O)(=O)N3CCCCC3)cc2)s1	-1%	-65*	-7%	20%	16%	5%
C=C[C@]1(C)Cc2occ(C)c2C[C@H]1C(=C)C(=O)O	·	·	-13%	·	·	·
CCCN(Cc1ccc(N(C)C)cc1)CC1CC1	-10%	7	·	7%	15%	-9%
Cc1ccc(C(=O)Nc2cccc(-c3nc(CNC(=O)c4cccc(N(C)C)c4)c(C)o3)c2)s1	·	·	3%	·	·	·
Cc1cccc(CCNC(=O)Cn2ncc3c(=O)oc4ccccc4c32)c1	·	2	0%	·	1%[46.1 µM]	-1%[46.1 µM]
Cc1cc(NCCCN2CCOCC2)n2nc(C)c(-c3ccccc3)c2n1	8%	44	-16%	-26%	4%	?
Cc1nc(-c2ccc(Cl)cc2)sc1CCNC(=O)c1ccco1	·	68	13%	·	6%[46.1 µM]	·
CC(=O)c1ccc(NS(=O)(=O)c2ccc3[nH]c(=O)[nH]c3c2)cc1	·	0	78%	·	18%[46.1 µM]	·
C=Cc1cccc(NC(=O)c2ccc(NC(=O)c3ccco3)cc2)c1	-1%	?	-5%	11µM*	·	·
O=C(CSc1ccccn1)Nc1nc2ccccc2s1	8%	-66*	37%	-19%	5%	?
CC(C)CNC(=O)C1=CC(c2ccc3c(c2)OCO3)=NS(=O)(=O)N1C	·	-3	20%	·	-16%[46.1 µM]	1%[46.1 µM]
O=C(Nc1nc(-c2ccccn2)cs1)c1cc(Cl)ccc1[N+](=O)[O-]	-5%	-99*	-24%	10µM*	4.5µM*	2.8µM*
COc1cc(/C=N/N(CCO)C2=NS(=O)(=O)c3ccccc32)cc(OC)c1OC	4%	11	-25%	?	-17%[46.1 µM]	?
CC(C)NC(=O)CC1(C)N=C(c2cccc3ccccc23)N(C)O1 (stereo not drawn)	·	-12	·	·	·	·
COc1ccc(/C(C)=N/N2C(=O)c3ccccc3NC2c2ccc(O)c(OC)c2)cc1 (stereo not drawn)	1%	38	-28%	6%	·	·
COc1ccc(NC(=O)CCN2CCN(c3cccc(Cl)c3)CC2)cc1	·	-10	-10%	·	?	?
O=C(C1CCN(S(=O)(=O)N2CCOCC2)CC1)N1CCN(c2ccc(F)cc2)CC1	-4%	-74*	-2%	?	1%[46.1 µM]	-39%[46.1 µM]
Cc1c(Cc2ccccc2)c(=O)oc2cc(OCC(=O)NCc3ccccn3)ccc12	-8%	-63*	-29%	?	1%[46.1 µM]	13%[46.1 µM]
O=C(NCC1Cc2cccc(-c3ncccn3)c2O1)c1cccc(-c2ccccc2F)c1 (stereo not drawn)	·	·	18%	·	·	·
Cc1nc2c(cnn2-c2ccccc2Cl)c(=O)n1-c1ccc(C(C)C)cc1	-22%	-60*!	?	?	9.2µM*	15µM*
CC(C)c1c(C(=O)N(C)C2CCN(C)CC2)cnn1-c1nccc(-c2ccco2)n1	·	·	-4%	·	·	·
O=C(CCN1C(=O)C2CC=CCC2C1=O)OCC(=O)c1ccc(F)cc1 (stereo not drawn)	-5%	-76*	-2%	4%	·	·
CCCCCCCn1c(NC(=O)CC)nc2ccccc21	1%	-84*	-29%	-35%	-27%	?
CCC[C@H]1[C@@H](NS(=O)(=O)c2cccs2)CC[C@@]23CCCN2C(=O)CCC[C@@H]13	·	-5	·	·	·	·
SMILES	SARS PLpro yeast	HCMV antiviral	FMDV inh	HCV inh	LASV entry inh	Marburg entry inh
COc1ccc2c(c1)c1c(c(=O)n(Cc3ccccc3)c(=O)n1CC(=O)Nc1ccccc1OC)n2C	·	10	6%	·	9%[46.1 µM]	·
CCCN1CN(Cc2ccccc2)CNC1=S	11µM*	-23	?	12%	8%	9%
O=C(CCCc1ccccc1)NC1CC(=O)N(c2ccc(Cl)cc2)C1 (stereo not drawn)	·	57	-14%	·	-3%[46.1 µM]	·
CCN1CCN(Cc2cc(OC)c(OC)cc2[N+](=O)[O-])CC1	4%	38	-11%	2%	6%	1%
CCCCc1nc2c(c3c1C[C@H](C)OC3)CN(S(=O)(=O)CCCC)CC2	·	·	·	·	·	-1%[14.2 µM]
CCN1CCN(C(c2ccc(C(F)(F)F)cc2)c2ccc3cccnc3c2O)CC1 (stereo not drawn)	-11%	-85*	?	7.1µM*	?	?
CC(NC(=O)c1cc2sccc2n1Cc1ccc(F)cc1)c1ccccc1 (stereo not drawn)	·	-85*	0%	·	-19%[46.1 µM]	-18%[46.1 µM]
Cn1c(C(C(=O)NCC2CCCO2)N(CCc2ccccc2)C(=O)Cn2nnc3ccccc32)nc2ccccc21 (stereo not drawn)	24%	-65*	9%	11%	?	16%
CCOC(=O)C(=O)Nc1nnc2n1CCS2	·	1	-4%	·	-10%[46.1 µM]	·
C=CC[C@H](CC(=O)N[C@H](CO)Cc1ccccc1)C(=O)N[C@@H](COC(=O)[C@@H](CC=C)CC(=O)OC(C)(C)C)Cc1c[nH]c2ccccc12	4%	34	?	?	·	·
CCCC1=Nc2cc(C(=O)NCc3ccccc3)ccc2Sc2ccccc21	·	?	-10%	·	?	?
COC(=O)[C@@]1(Cc2ccc(OC)cc2)[C@H]2c3cc(C(=O)N(C)C)n(C[C@H](O)CO)c3C[C@H]2CN1C(=O)c1ccccc1	-4%	16	-4%	3%[8.37 µM]	4%	28%
Cc1cccc(NC(=O)C2CCN(S(=O)(=O)c3ccc4c(c3)OCCCO4)CC2)n1	1%	-79*	?	?	-9%	?
CC(C)CC(=NNC(=O)c1ccncc1)c1cc(Cl)ccc1O	·	-97*	?	2.5µM*	3.2µM*	?
COc1ccc(NC(=O)c2cc(Br)ccc2Cl)c(OC)c1	0%	-32	8%	?	-3%	15%
Cc1cc(OCC(=O)Nc2ccccc2N2CCOCC2)c(C(C)C)cc1Cl	-5%	-66*	?	?	·	·
COc1ccc(NC(=O)CN(C)S(=O)(=O)c2ccc3nc(C)sc3c2)cc1	·	-23	-13%	·	-21%[46.1 µM]	·
COCCC1CCCCN1Cc1nc(N2CCCC2)c2cc(OC)c(OC)cc2n1 (stereo not drawn)	·	·	-2%	·	·	·
COc1ccc(C(=O)NN/C(=N/S(=O)(=O)c2ccc(C)cc2)c2ccccc2)cc1	-2%	34	63%	24%	8.9µM*	?
CCn1cc(CN(C)S(=O)(=O)c2ccc3ccccc3c2)c(C)n1	-1%	-68*	?	7.9µM*	?	?
Nc1ncc(/C=C/CNC(=O)c2cc(Cl)c(Br)[nH]2)[nH]1	·	-15	·	·	·	·
O=C(Nc1cccc(F)c1)C1CCN(c2nnnn2-c2ccccc2)CC1	2%	-11	18µM*	-20%	?	9%
COc1ccc(-n2nc(C(=O)Nc3ccccc3OC)c3c4ccccc4n(C)c3c2=O)cc1Cl	·	13	-8%	·	?	·
O=C(C1CCC(Cn2c(=O)c3sccc3n(Cc3ccccc3)c2=O)CC1)N1CCCCC1 (stereo not drawn)	·	0	-27%	·	18%[46.1 µM]	·
